High-throughput results from PubChem.
C_diff_growth: blocks growth of Clostridium difficile | 86,000 tested, 0.25% active | AID 1259249 | growth activity, negative = inhibition, % at 16 µg/mL (by protocol) | Clostridium difficile clinical isolate growth, OD600, 24 h; hits give low values;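 active = mean growth activity at or below -80% and every replicate also at or below -80%; inconclusive = mean at or below -80% but some replicate above -80%; inactive = mean growth activity above -80%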;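 note: 0% = DMSO wells and -100% = levofloxacin 16 µg/mL wells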
T_cruzi_growth-1: T. cruzi proliferation inhibition. T. cruzi beta-gal in NIH3T3, GalScreen luminescence, 90 h. AID 624255. inhibition, % at 8.34 µM. 77,000 tested, 5.9% active;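 active = mean inhibition above about 93%, with at least 55% of replicates each passing it, limit read from the data, passing the limit was not always enough; inconclusive = only one of those two conditions holds; inactive = neither condition holds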
Pf_Dd2_inh: inhibitors of Plasmodium falciparum Dd2 growth; 94,000 tested, 2.3% active; activity change, % at 10 µM; AID 1159554; P. falciparum Dd2 growth, SYBR Green, 72 h; hits give low values; in the data active = activity change below about -80%; inconclusive = no clear call, values can overlap the other calls
T_cruzi_growth-2: Trypanosoma cruzi proliferation inhibition. shares compounds with T_cruzi_growth-1. 5,600 tested, 72% active. AID 651739. T. cruzi beta-gal in NIH3T3, GalScreen luminescence, 90 h. inhibition, % at 8.35 µM;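 active = mean replicate inhibition above about 95% and at least 55% of replicates individually reaching it, limit read from the data; inconclusive = only one of the two criteria is met; inactive = neither criterion is met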
T_cruzi_growth-3: Trypanosoma cruzi proliferation inhibition. shares compounds with T_cruzi_growth-1. T. cruzi beta-gal in NIH3T3, GalScreen luminescence, 90 h. inhibition, % at 2.09 µM. 5,600 tested, 21% active. AID 651740;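 active = mean inhibition above about 95%, with at least 55% of replicates also reaching it, limit read from the data; inconclusive = meets just one of the two conditions; inactive = meets neither condition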;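 note: plate controls were neutral control median for no effect and positive control median for full effect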
3T3_cytotox: NIH/3T3 (mouse) viability loss; cytotoxicity (signal decrease), % at 8.35 µM; shares compounds with T_cruzi_growth-1; AID 651742; 5,600 tested, 14% active; NIH/3T3 viability, CellTiter-Glo ATP luminescence, 90 h;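 active = mean signal decrease across replicates above about 35% based on untreated-well scatter, with enough replicates individually passing, limit read from the data; inconclusive = no rule stated though some were filed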;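 note: 0% = median of neutral control wells and 100% = median of positive control wells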
3T3_cytotox_2: NIH/3T3 (mouse) viability loss; NIH/3T3 viability, CellTiter-Glo ATP luminescence, 90 h; inhibition, % at 24.9 µM; shares compounds with T_cruzi_growth-1; 5,600 tested, 56% active;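 active = mean loss of cell viability signal at or above a set limit, and enough replicates individually reaching it; inconclusive = meets only the mean limit or only the replicate share; inactive = meets neither condition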;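 note: 0% = median of neutral control wells and 100% = median of positive control wells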
Starred values were filed as active, the others as inactive; u = inconclusive; x = no result given. Hits are enriched below; roughly 6.7% of the tested compounds scored in any of these assays.

SMILES C_diff_growth T_cruzi_growth-1 Pf_Dd2_inh T_cruzi_growth-2 T_cruzi_growth-3 3T3_cytotox 3T3_cytotox_2
C/C=C/c1ccc([C@@H]2[C@@H](CO)N3CCCCN(S(=O)(=O)c4cccc(C)c4)C[C@H]23)cc1 1 u -40 108* 84 28 103*
COc1cccc(-c2ccc([C@H]3[C@H](CO)N4CCCCN(CC5CCOCC5)C[C@@H]34)cc2)c1 3 91 -13 x x x x
COCC(=O)Nc1ccc2c(c1)OC[C@@H](C)N(Cc1cc(F)ccc1F)C[C@H](C)[C@@H](OC)CN(C)C2=O x 107* -2 74 26 21 24
COc1ccccc1C#Cc1ccc2c(c1)[C@H]1[C@H](CCN1S(=O)(=O)c1ccccc1)[C@@H](CO)N2 -5 x -17 x x x x
COc1ccc(S(=O)(=O)Nc2ccc3c(c2)C(=O)N([C@@H](C)CO)C[C@H](C)[C@@H](CN(C)S(=O)(=O)c2ccc(F)cc2)OCCCC[C@@H](C)O3)cc1 7 72 -75 x x x x
C[C@@H]1CN([C@@H](C)CO)C(=O)c2cc(C#CC3CCCCC3)cnc2O[C@H]1CN(C)C(=O)C1CCCCC1 4 83 -39 x x x x
COc1ccc(-c2ccc([C@@H]3[C@@H](CO)N4C(=O)CNC[C@@H]34)cc2)cc1 -9 x -9 x x x x
O=C(Cc1ccccc1)N1CC(=O)N2[C@H](CO)[C@@H](c3ccc(C#CCc4ccccc4)cc3)[C@H]2C1 38 x -43 x x x x
COC(=O)N(C)C[C@H]1OCc2ccccc2-c2ccccc2C(=O)N([C@@H](C)CO)C[C@@H]1C x 32 49 x x x x
CN(C)CC(=O)N1[C@@H](C#N)[C@@H](c2ccc(C#CC3CCCC3)cc2)[C@@H]1CO 14 92 9 x x x x
CC(C)NC(=O)N1CCCCN2[C@H](CO)[C@H](c3ccc(C4=CCCC4)cc3)[C@@H]2C1 -6 117* 18 113* 106* 8 -8
Cc1noc(C)c1NC(=O)Nc1ccc2c(c1)C(=O)N([C@H](C)CO)C[C@H](C)[C@H](CN(C)C(=O)Cc1ccccc1)OCCCC[C@H](C)O2 -3 106* -3 35 23 -8 -13
CO[C@@H]1CN(C)C(=O)c2ccc(NC(=O)c3ccccc3)cc2OC[C@H](C)N(C(C)=O)C[C@@H]1C -7 x -26 x x x x
COc1cccc(CN2CCCCN3[C@H](C2)[C@@H](c2ccc(C#Cc4cccnc4)cc2)[C@@H]3CO)c1 -2 117* -71 94 102* 26 104*
C[C@@H]1CN([C@@H](C)CO)C(=O)c2cc(NC(=O)CCCCCC(=O)Nc3ccccc3N)ccc2O[C@H]1CN(C)S(=O)(=O)c1ccc(Cl)cc1 0 x -41 x x x x
Cc1cccc(CN(C)C[C@@H]2Oc3ncc(/C=C/c4ccccc4)cc3C(=O)N([C@H](C)CO)C[C@@H]2C)c1 x 86 -60 x x x x
O=C(C1CC1)N1CC2(C1)[C@@H](c1ccccc1)[C@@H](CO)N2Cc1ccccc1F -2 x -43 x x x x
C[C@@H]1CCCCO[C@H](CN(C)S(=O)(=O)c2ccc(F)cc2)[C@H](C)CN([C@@H](C)CO)C(=O)c2cc(NC(=O)C3CCCCC3)ccc2O1 -10 54 -61 x x x x
N#C[C@@H]1[C@H](c2ccc(C#CCC3CCCC3)cc2)[C@H](CO)N1C(=O)CN1CCOCC1 -10 u -41 102* 107* 22 77*
CC(C)NC(=O)N[C@H]1CC[C@@H](CC(=O)NCCN2CCCC2)O[C@H]1CO -1 7 15 x x x x
Cc1ccc(S(=O)(=O)Nc2ccc3c(c2)C(=O)N([C@@H](C)CO)C[C@@H](C)[C@@H](CN(C)Cc2ccc(Cl)c(Cl)c2)O3)cc1 14 119* -14 107* 107* 18 103*
Cc1ccc(S(=O)(=O)Nc2ccc3c(c2)C(=O)N([C@@H](C)CO)C[C@H](C)[C@@H](CN(C)Cc2ccc(Cl)c(Cl)c2)O3)cc1 32 92 -10 x x x x
O=C(c1ccncc1)N1CC2(C1)[C@H](c1ccccc1)[C@@H](CO)N2Cc1ccccn1 -5 x -4 x x x x
C[C@@H]1CN([C@@H](C)CO)C(=O)c2cc(NC(=O)Nc3ccc4c(c3)OCO4)ccc2O[C@@H]1CN(C)Cc1ccc(Cl)c(Cl)c1 x u 7 97* 95 57* 90*
Cc1noc(C)c1NC(=O)N1C[C@@H](O)COC[C@@H]2O[C@H](CC(=O)NCC3CC3)CC[C@H]21 -1 u x u 4 -1 -3
SMILES C_diff_growth T_cruzi_growth-1 Pf_Dd2_inh T_cruzi_growth-2 T_cruzi_growth-3 3T3_cytotox 3T3_cytotox_2
CC(C)NC(=O)N1[C@@H](CO)[C@@H](c2ccccc2)C12CN(Cc1ccc(Cl)cc1)C2 0 x -69 x x x x
C[C@H]1CN([C@@H](C)CO)C(=O)Cc2cc(NS(=O)(=O)c3ccc(Cl)cc3)ccc2O[C@@H]1CN(C)Cc1ccc2c(c1)OCO2 4 107* -10 98* 17 -1 6
Cc1ccc(S(=O)(=O)N(C)C[C@@H]2Oc3c(NC(=O)Nc4ccccc4)cccc3C(=O)N([C@@H](C)CO)C[C@@H]2C)cc1 7 19 -1 x x x x
C[C@@H]1CCCCO[C@H](CN(C)Cc2ccc3c(c2)OCO3)[C@H](C)CN([C@@H](C)CO)C(=O)c2cc(NC(=O)Nc3ccc4c(c3)OCO4)ccc2O1 x 87 -77 x x x x
C[C@@H]1CN([C@@H](C)CO)C(=O)c2cc(NS(=O)(=O)c3cccs3)ccc2O[C@@H](C)CCCCO[C@H]1CN(C)S(=O)(=O)c1ccc(Cl)cc1 -1 93 x x x x x
C[C@@H]1CN([C@@H](C)CO)C(=O)c2cc(C#Cc3ccccc3)cnc2O[C@@H]1CN(C)S(=O)(=O)c1ccccc1F 4 52 -53 x x x x
Cc1noc(C)c1NC(=O)Nc1cccc2c1O[C@H](CN(C)S(=O)(=O)c1ccc(Cl)cc1)[C@@H](C)CN([C@H](C)CO)C2=O -6 -13 11 x x x x
C[C@@H]1CN([C@H](C)CO)C(=O)c2cc(NC(=O)CCC(F)(F)F)ccc2O[C@@H]1CN(C)S(=O)(=O)c1cccs1 x -60 4 x x x x
Cc1ccccc1-c1ccc([C@H]2[C@@H](CO)N3CCCCN(C(=O)NC4CCCC4)C[C@H]23)cc1 -1 115* -31 108* 99* 20 106*
C[C@@H]1CCCCO[C@H](CN(C)S(=O)(=O)c2ccc(Cl)cc2)[C@@H](C)CN([C@H](C)CO)C(=O)c2cc(NC(=O)Cc3ccccc3)ccc2O1 0 46 -71 x x x x
CC(=O)N(C)C[C@@H]1Oc2cc(C#Cc3ccccn3)ccc2S(=O)(=O)N([C@@H](C)CO)C[C@H]1C -1 102* 16 91 81 -8 19
